# According to PubChem BioAssay (NCATS):
# Values without a mark were called inactive. Records with an inconclusive call do not appear. A call without a number means that no potency is given here. Activity calls are given as the source filed them. Calls come from the whole dose curve; as a rule, active = well fitted curve in the direction sought with a large enough effect; inconclusive = small, poorly fitted or top-dose-only effect, or another doubt; inactive = no such curve, though single readings can be large; an effect the other way counts as inactive or inconclusive.
# Columns and labels:
# [1] = test system: Zika virus NS2B-NS3 protease (linked construct); experiment: Primary screen NINDS Rhodamine qHTS for Zika virus inhibitors (AID 1347160); note: nearly all actives have a fitted effect of over 55% in size
# Outline: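 Kinetic fluorescence (Ex 480 nm, Em 540 nm) over 15 min with 1.5 microM Rhodamine110 peptide and 25 nM linked protease.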
# [2] = molecular target: Calcium and integrin-binding protein 1 (Homo sapiens) (UniProt Q99828); experiment: Primary qHTS for Identification of Calcium Integrin Binding Protein 1 (CIB1) Competitor (AID 1508620);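 note: GST tagged CIB1 binding a fluorescein labelled alphaIIb integrin peptide tracer; top concentration of the series differs between compounds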
# Outline: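 Fluorescence polarization competition: CIB1-GST (1 uM final) preincubated with compound 15 min at room temperature, then FITC-labeled alphaIIb peptide (100 nM final) added for another 15 min. Polarization read at Ex 480/Em 540.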
# [3] = molecular target: Glutathione peroxidase 1 (Homo sapiens) (UniProt P07203); experiment: Primary qHTS Assay for Inhibitors of Recombinant Selenoprotein Glutathione Peroxidase 1 (GPX1) (AID 1845191); note: nearly all actives have a fitted effect of over 65% in size
# Outline: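 Recombinant GPX1 (10 nM final) was preincubated with compound for 30 min at room temperature, then reacted with 1 mM GSH, 0.5 mM CHP, 0.5 mM NADPH and 100 nM glutathione reductase; NADPH fluorescence (340/450 nm) was read at 0 and 15 min.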
# [4] = molecular target: Phospholipid hydroperoxide glutathione peroxidase GPX4 (Homo sapiens) (UniProt P36969); experiment: Primary qHTS Assay for Inhibitors of Recombinant Selenoprotein Glutathione Peroxidase 4 (GPX4) (AID 1845192); note: nearly all actives have a fitted effect of over 65% in size
# Outline: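 GR-coupled readout: 100 nM GR, 1 mM GSH, 0.5 mM NADPH; NADPH fluorescence (ex 340/em 450 nm) read at t=0 and after 15 min RT. GPX4 200 nM, preincubated 30 min with compound; substrate 0.5 mM CHP.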
# [5] = molecular target: Luciferin 4-monooxygenase (Photinus pyralis) (UniProt P08659); experiment: Primary firefly luciferase (FLuc) qHTS assay for identification of artifact compounds. (AID 1845220); details: outcome: dose series up to 54.1 µM unless noted; note: nearly all actives have a fitted effect of over 60% in size
# Outline: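 In this counter-screen for luciferase artifacts, test compounds met substrate (10 uM each luciferin and ATP) before 10 nM enzyme started the reaction. Light output was measured 5 min later.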
# [6] = test system: Nanoluciferase (engineered Oplophorus gracilirostris luciferase); experiment: Primary Nanoluciferase (NLuc) qHTS assay for identification of artifact compounds. (AID 1845222);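 note: NLuc secreted into diluted conditioned medium of S16 cells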
# Outline: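 Using secreted nanoluciferase in S16 culture medium (0.22 um filtered, 1:55 dilution), compounds were preincubated 15 min at RT. Signal was generated with Nano-Glo reagent (1:100) over 5 min.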
# CRL-7250 = normal cell line; experiment: Cytotoxic Profiling of Annotated Libraries Using Quantitative High-Throughput Screening (AID 1296008); details: Five cell lines viability, CellTiter-Glo ATP luminescence, 48-72 h; max response: active compounds read low; note: nearly all actives have a fitted effect of over 60% in size; note: potency is the fitted concentration of half-maximal effect
# Outline: (§1)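 Compounds were pin-transferred onto cells and incubated 48 or 72 hr at 37 degree Celsius, 95% humidity. CellTiter-Glo was added, plates sat 10 min at room temperature, then ATP-coupled luminescence was imaged as the viability read-out.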
# C33A = experiment: Primary qHTS to identify gynecologic anti-cancer compounds using libraries of approved drugs and bioactive compounds (AID 1345084); details: Gynecologic cancer cell panel viability, ATPlite luminescence, 48 h; series mostly up to 57.5 µM; note: nearly all actives have a fitted effect of over 55% in size; note: potency is the fitted concentration of half-maximal effect
# Outline: (§2)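 Cells, 1,000 per well, plated 16 h, then exposed 48 h at 37 C to compounds. Viability by ATPlite luminescence after 15 min at room temperature.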
# CAOV3 = experiment: as above; details: Gynecologic cancer cell panel viability, ATPlite luminescence, 48 h; series mostly up to 57.5 µM
# Outline: as §2
# Es-2 = experiment: as above; details: Gynecologic cancer cell panel viability, ATPlite luminescence, 48 h; series mostly up to 57.5 µM
# Outline: as §2
# HeLa = experiment: as above; details: Gynecologic cancer cell panel viability, ATPlite luminescence, 48 h; series mostly up to 57.5 µM
# Outline: as §2
# JEG-3 = experiment: as above; details: Gynecologic cancer cell panel viability, ATPlite luminescence, 48 h; series mostly up to 57.5 µM
# Outline: as §2
# OV90 = experiment: as above; details: Gynecologic cancer cell panel viability, ATPlite luminescence, 48 h; series mostly up to 57.5 µM
# Outline: as §2
# PA-1 = experiment: as above; details: Gynecologic cancer cell panel viability, ATPlite luminescence, 48 h; series mostly up to 57.5 µM
# Outline: as §2
# Tov-21-G = experiment: as above; details: Gynecologic cancer cell panel viability, ATPlite luminescence, 48 h; series mostly up to 57.5 µM
# Outline: as §2
# NIH3T3 = experiment: Cytotoxic Profiling of Annotated Libraries Using Quantitative High-Throughput Screening (AID 1296008); details: Five cell lines viability, CellTiter-Glo ATP luminescence, 48-72 h; max response: active compounds read low; note: nearly all actives have a fitted effect of over 60% in size; note: potency is the fitted concentration of half-maximal effect
# Outline: as §1
# CASKI = experiment: Primary qHTS to identify gynecologic anti-cancer compounds using libraries of approved drugs and bioactive compounds (AID 1345084); details: Gynecologic cancer cell panel viability, ATPlite luminescence, 48 h; series mostly up to 57.5 µM; note: nearly all actives have a fitted effect of over 55% in size; note: potency is the fitted concentration of half-maximal effect
# Outline: as §2
# Tov112D = experiment: as above; details: Gynecologic cancer cell panel viability, ATPlite luminescence, 48 h; series mostly up to 57.5 µM
# Outline: as §2
# [7] = P-glycoprotein substrates identified in KB-8-5-11 adenocarcinoma cell line, qHTS therapeutic library screen (AID 1346987); note: nearly all actives have a fitted effect of over 65% in size; note: potency is the fitted concentration of half-maximal effect
# Outline: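 KB-8-5-11: colchicine-selected sub-line of KB-3-1 over-expressing P-gp; assay medium lacked colchicine. 72 h drug exposure at 37 degree C, CellTiter-Glo.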
# Hek293T = experiment: Primary qHTS to identify gynecologic anti-cancer compounds using libraries of approved drugs and bioactive compounds (AID 1345084); details: Gynecologic cancer cell panel viability, ATPlite luminescence, 48 h, control line for the selectivity index; series mostly up to 57.5 µM; note: nearly all actives have a fitted effect of over 55% in size; note: potency is the fitted concentration of half-maximal effect
# Outline: as §2
# Sequence of Phospholipid hydroperoxide glutathione peroxidase GPX4 (Homo sapiens) (P36969 whole entry, looked up): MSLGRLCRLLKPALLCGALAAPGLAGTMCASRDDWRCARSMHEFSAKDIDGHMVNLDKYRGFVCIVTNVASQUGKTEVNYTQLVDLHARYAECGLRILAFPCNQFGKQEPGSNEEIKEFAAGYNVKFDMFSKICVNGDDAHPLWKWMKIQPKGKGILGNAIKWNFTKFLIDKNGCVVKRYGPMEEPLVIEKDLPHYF
# Sequence of Calcium and integrin-binding protein 1 (Homo sapiens) (Q99828 whole entry, looked up): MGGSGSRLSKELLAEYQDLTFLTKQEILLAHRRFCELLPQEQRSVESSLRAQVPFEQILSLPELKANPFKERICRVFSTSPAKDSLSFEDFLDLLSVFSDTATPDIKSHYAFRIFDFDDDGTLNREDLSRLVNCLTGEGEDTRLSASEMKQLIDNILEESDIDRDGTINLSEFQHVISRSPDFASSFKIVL
# Sequence of Glutathione peroxidase 1 (Homo sapiens) (P07203 whole entry, looked up): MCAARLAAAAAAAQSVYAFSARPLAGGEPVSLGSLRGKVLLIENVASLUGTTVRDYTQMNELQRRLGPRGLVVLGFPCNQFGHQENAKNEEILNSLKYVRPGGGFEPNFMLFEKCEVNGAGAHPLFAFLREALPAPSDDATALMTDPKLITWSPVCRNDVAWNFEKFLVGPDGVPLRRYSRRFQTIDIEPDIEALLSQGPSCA
structure (smiles),measurement,setting,value
C[C@@H](CN1CCC2(CC1)C(=O)NCN2c1cccc(F)c1)NC(=O)c1ccc(Br)cc1,Potency,[1],inactive
same,Potency,[2],inactive
same,Potency,[3],inactive
same,Potency,[4],inactive
same,outcome,[5],inactive
same,Potency,[6],inactive
same,outcome,CRL-7250,inactive
same,Potency,C33A,inactive
same,Potency,CAOV3,inactive
same,Potency,Es-2,inactive
same,Potency,HeLa,inactive
same,Potency,JEG-3,inactive
same,Potency,OV90,inactive
same,Potency,PA-1,inactive
same,Potency,Tov-21-G,inactive
C[C@H](Nc1ncnc2nc[nH]c12)c1nc2ccc(F)cc2c(=O)n1-c1ccccc1,Potency,[1],inactive
same,Potency,[3],inactive
same,Potency,[4],inactive
same,outcome,[5],inactive
same,Potency,[6],inactive
same,max response,CRL-7250,-36.2%
same,Potency,NIH3T3,13 µM (active)
same,Potency,C33A,inactive
same,Potency,CAOV3,inactive
same,Potency,CASKI,inactive
same,Potency,Es-2,inactive
same,Potency,HeLa,inactive
same,Potency,JEG-3,inactive
same,Potency,OV90,inactive
same,Potency,PA-1,inactive
same,Potency,Tov-21-G,inactive
same,Potency,Tov112D,inactive
C[C@]12CC[C@H](O)CC1=CC[C@@H]1C2CC[C@]2(C)[C@@H](C3=CC(=O)OC3)CC[C@]12O (stereo partly specified),Potency,[7],10.1 µM (active)
same,Potency,[1],inactive
same,Potency,[3],inactive
same,Potency,[4],inactive
same,outcome,[5],inactive
same,Potency,[6],inactive
same,Potency,CRL-7250,5080 nM (active)
same,max response,NIH3T3,-1.39%
same,Potency,CASKI,inactive
same,Potency,Es-2,11.2 µM (active)
same,Potency,Tov-21-G,10 µM (active)
same,Potency,Tov112D,7.08 µM (active)
CCC1CC2CN3CCc4c([nH]c5ccccc45)C(C(=O)OC)(C2)C13 (stereo unspecified),Potency,[7],inactive
same,Potency,[1],inactive
same,Potency,[2],inactive
same,Potency,[3],inactive
same,Potency,[4],inactive
same,outcome,[5],inactive
same,Potency,[6],inactive
same,max response,CRL-7250,3.09%
same,max response,NIH3T3,-4.92%
same,Potency,C33A,inactive
same,Potency,CAOV3,inactive
same,Potency,CASKI,inactive
same,Potency,Es-2,inactive
same,Potency,HeLa,inactive
same,Potency,Hek293T,inactive
same,Potency,JEG-3,inactive
same,Potency,OV90,inactive
same,Potency,PA-1,inactive
same,Potency,Tov-21-G,inactive
same,Potency,Tov112D,inactive
Cc1[nH]c2ccc(Cl)cc2c1CCN(C)C,Potency,[7],inactive
same,Potency,[1],inactive
same,Potency,[2],inactive
same,Potency,[3],inactive
same,Potency,[4],inactive
same,outcome,[5],inactive
same,Potency,[6],inactive
same,max response,CRL-7250,-0.626%
same,outcome,NIH3T3,inactive
same,Potency,C33A,inactive
same,Potency,CAOV3,inactive
same,Potency,CASKI,inactive
same,Potency,Es-2,inactive
same,Potency,HeLa,inactive
same,Potency,Hek293T,inactive
same,Potency,JEG-3,inactive
same,Potency,OV90,inactive
same,Potency,PA-1,inactive
same,Potency,Tov-21-G,inactive
same,Potency,Tov112D,inactive
COc1cccc(NCC(F)Cn2c3ccc(Br)cc3c3cc(Br)ccc32)c1 (stereo unspecified),Potency,[7],14.6 µM (active)
same,Potency,[1],inactive
same,Potency,[2],inactive
same,Potency,[3],inactive
same,Potency,[4],inactive
same,outcome,[5],inactive
same,Potency,[6],inactive
same,Potency,NIH3T3,20.6 µM (active)
same,Potency,CASKI,7.94 µM (active)
same,Potency,HeLa,inactive
same,Potency,OV90,inactive
same,Potency,PA-1,20 µM (active)
same,Potency,Tov112D,10 µM (active)
O=S(=O)(c1ccccc1F)N1CCOc2c(N3CCNCC3)cccc21,Potency,[7],inactive
same,Potency,[1],inactive
same,Potency,[2],inactive
same,Potency,[3],inactive
same,Potency,[4],inactive
same,outcome,[5],inactive
same,Potency,[6],inactive
same,max response,CRL-7250,2.13%
same,max response,NIH3T3,2.22%
same,Potency,C33A,inactive
same,Potency,CASKI,inactive
same,Potency,Es-2,inactive
same,Potency,HeLa,inactive
same,Potency,Hek293T,inactive
same,Potency,JEG-3,inactive
same,Potency,OV90,inactive
same,Potency,PA-1,inactive
same,Potency,Tov-21-G,inactive
same,Potency,Tov112D,inactive
O=C1Nc2ccc3ncsc3c2/C1=C/c1cnc[nH]1,Potency,[7],1.64 µM (active)
same,Potency,[3],inactive
same,Potency,[4],inactive
same,Potency,[6],inactive
same,Potency,HeLa,22.4 µM (active)
same,Potency,OV90,inactive
same,Potency,PA-1,7.94 µM (active)
O=C1CN=C(c2cccc(Br)c2)c2oc3ccccc3c2N1,Potency,[7],14.6 µM (active)
same,Potency,[2],inactive
same,Potency,[3],inactive
same,Potency,[4],inactive
same,outcome,[5],inactive
same,Potency,[6],inactive
same,outcome,CRL-7250,inactive
same,Potency,C33A,inactive
same,Potency,CAOV3,inactive
same,Potency,CASKI,inactive
same,Potency,Es-2,inactive
same,Potency,OV90,inactive
same,Potency,Tov-21-G,inactive
COc1ccc(CCNCc2ccc(OC)c3ccccc23)cc1,Potency,[2],inactive
same,Potency,[3],inactive
same,Potency,[4],inactive
same,outcome,[5],inactive
same,Potency,[6],inactive
same,max response,CRL-7250,-2.06%
same,max response,NIH3T3,-21.8%
same,Potency,C33A,inactive
same,Potency,CAOV3,inactive
same,Potency,CASKI,inactive
same,Potency,Es-2,inactive
same,Potency,HeLa,inactive
same,Potency,Hek293T,inactive
same,Potency,OV90,inactive
same,Potency,PA-1,inactive
same,Potency,Tov-21-G,inactive
same,Potency,Tov112D,inactive
C/C=C(\C)C(O)C(C)/C=C(C)/C=C/C/C(C)=C/Cc1nc(OC)c(OC)c(O[C@@H]2O[C@@H](C)[C@H](O)[C@@H](O)[C@H]2O)c1C (stereo partly specified),Potency,[7],inactive
same,Potency,[1],inactive
same,Potency,[2],inactive
same,Potency,[3],inactive
same,Potency,[4],inactive
same,outcome,[5],inactive
same,Potency,[6],inactive
same,Potency,CRL-7250,796 nM (active)
same,Potency,CASKI,3.98 µM (active)
same,Potency,HeLa,inactive
same,Potency,OV90,inactive
same,Potency,Tov112D,inactive
O=C(C[C@@H]1NCCC[C@H]1O)Cn1cnc2ccccc2c1=O,Potency,[7],0.259 µM (active)
same,Potency,[1],inactive
same,Potency,[2],inactive
same,Potency,[3],inactive
same,Potency,[4],inactive
same,outcome,[5],inactive
same,Potency,[6],inactive
same,Potency,CRL-7250,231 nM (active)
same,Potency,NIH3T3,0.366 µM (active)
same,Potency,C33A,631 nM (active)
same,Potency,CASKI,1.78 µM (active)
same,Potency,Es-2,1.41 µM (active)
same,Potency,HeLa,1.78 µM (active)
same,Potency,Hek293T,447 nM (active)
same,Potency,OV90,11.2 µM (active)
same,Potency,PA-1,0.282 µM (active)
same,Potency,Tov-21-G,0.794 µM (active)
same,Potency,Tov112D,0.631 µM (active)
Cc1ccc(Cn2nc(C(=O)N[C@@H]3C(C)(C)[C@@H]4CC[C@@]3(C)C4)cc2-c2ccc(Cl)c(C)c2)cc1,Potency,[7],inactive
same,Potency,[1],inactive
same,Potency,[3],inactive
same,Potency,[4],inactive
same,outcome,[5],inactive
same,Potency,[6],inactive
same,max response,CRL-7250,0.138%
same,max response,NIH3T3,-3.82%
same,Potency,C33A,inactive
same,Potency,CASKI,inactive
same,Potency,Es-2,inactive
same,Potency,HeLa,inactive
same,Potency,Hek293T,inactive
same,Potency,JEG-3,inactive
same,Potency,OV90,inactive
same,Potency,PA-1,inactive
same,Potency,Tov-21-G,inactive
same,Potency,Tov112D,inactive
